From the supplement of paper PMC4466140

Tests used:
Experiment in all cases: SPOT peptide array binding signal intensity (averaged, normalized) (arbitrary units (background-subtracted, floor 0; scale differs between SH3 domains)); higher = stronger binding of the SH3 domain to the peptide
AgAbp1 = molecular target: AgAbp1
In short: (§1)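 Binding signal refers to normalized, background-subtracted spot intensity averaged over replicates, expressed in arbitrary units that differ between domains. GST-fused SH3 domains from four yeast species were incubated at 10 μg/ml overnight at 4°C on cellulose membranes of synthetic 15-mer peptides with cysteines replaced by serines. Bound protein was detected with anti-GST antibody, an HRP anti-mouse secondary and luminol, and quantified with Genespotter.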

AgBbc1 = molecular target: AgBbc1
In short: as §1

AgBem1-D1 = molecular target: AgBem1-D1
In short: as §1

AgBzz1-D1 = molecular target: AgBzz1-D1
In short: as §1

AgBzz1-D2 = molecular target: AgBzz1-D2
In short: as §1

AgCyk3 = molecular target: AgCyk3
In short: as §1

AgFus1 = molecular target: AgFus1
In short: as §1

AgHof1 = molecular target: AgHof1
In short: as §1

AgHse1 = molecular target: AgHse1
In short: as §1

AgLsb1 = molecular target: AgLsb1
In short: as §1

AgLsb4 = molecular target: AgLsb4
In short: as §1

AgMyo5 = molecular target: AgMyo5
In short: as §1

AgNbp2 = molecular target: AgNbp2
In short: as §1

AgRvs167 = molecular target: AgRvs167
In short: as §1

AgSho1 = molecular target: AgSho1
In short: as §1

AgSla1-D1-D2 = molecular target: AgSla1-D1-D2
In short: as §1

AgSla1-D3 = molecular target: AgSla1-D3
In short: as §1

CaAbp1-D1 = molecular target: CaAbp1-D1
In short: as §1

CaAbp1-D2 = molecular target: CaAbp1-D2
In short: as §1

CaBbc1 = molecular target: CaBbc1
In short: as §1

CaBem1-D1 = molecular target: CaBem1-D1
In short: as §1

CaBzz1-D1 = molecular target: CaBzz1-D1
In short: as §1

CaBzz1-D2 = molecular target: CaBzz1-D2
In short: as §1

CaCyk3 = molecular target: CaCyk3
In short: as §1

CaFus1 = molecular target: CaFus1
In short: as §1

CaHof1 = molecular target: CaHof1
In short: as §1

CaHse1 = molecular target: CaHse1
In short: as §1

CaLsb1 = molecular target: CaLsb1
In short: as §1

CaLsb4 = molecular target: CaLsb4
In short: as §1

CaMyo5 = molecular target: CaMyo5
In short: as §1

CaNbp2 = molecular target: CaNbp2
In short: as §1

CaRvs167 = molecular target: CaRvs167
In short: as §1

CaRvs167-3 = molecular target: CaRvs167-3
In short: as §1

CaSho1 = molecular target: CaSho1
In short: as §1

CaSla1-D1-D2 = molecular target: CaSla1-D1-D2
In short: as §1

CaSla1-D3 = molecular target: CaSla1-D3
In short: as §1

ScAbp1 = molecular target: ScAbp1
In short: as §1

ScBbc1 = molecular target: ScBbc1
In short: as §1

ScBem1-D1 = molecular target: ScBem1-D1
In short: as §1

ScBzz1-D1 = molecular target: ScBzz1-D1
In short: as §1

ScBzz1-D2 = molecular target: ScBzz1-D2
In short: as §1

ScCyk3 = molecular target: ScCyk3
In short: as §1

ScFus1 = molecular target: ScFus1
In short: as §1

ScHof1 = molecular target: ScHof1
In short: as §1

ScHse1 = molecular target: ScHse1
In short: as §1

ScLsb1 = molecular target: ScLsb1
In short: as §1

ScLsb2 = molecular target: ScLsb2
In short: as §1

ScLsb3 = molecular target: ScLsb3
In short: as §1

ScLsb4 = molecular target: ScLsb4
In short: as §1

ScMyo3 = molecular target: ScMyo3
In short: as §1

ScMyo5 = molecular target: ScMyo5
In short: as §1

ScNbp2 = molecular target: ScNbp2
In short: as §1

ScPex13 = molecular target: ScPex13
In short: as §1

ScRvs167 = molecular target: ScRvs167
In short: as §1

ScSho1 = molecular target: ScSho1
In short: as §1

ScSla1-D1-D2 = molecular target: ScSla1-D1-D2
In short: as §1

ScSla1-D3 = molecular target: ScSla1-D3
In short: as §1

SpAbp1-D1 = molecular target: SpAbp1-D1
In short: as §1

SpBbc1 = molecular target: SpBbc1
In short: as §1

SpBzz1-D1 = molecular target: SpBzz1-D1
In short: as §1

SpBzz1-D2 = molecular target: SpBzz1-D2
In short: as §1

SpCyk3 = molecular target: SpCyk3
In short: as §1

SpHof1 = molecular target: SpHof1
In short: as §1

SpHof1-2 = molecular target: SpHof1-2
In short: as §1

SpHof1-3 = molecular target: SpHof1-3
In short: as §1

SpHse1 = molecular target: SpHse1
In short: as §1

SpLsb1 = molecular target: SpLsb1
In short: as §1

SpLsb4 = molecular target: SpLsb4
In short: as §1

SpMyo1 = molecular target: SpMyo1
In short: as §1

SpNbp2 = molecular target: SpNbp2
In short: as §1

SpPex13 = molecular target: SpPex13
In short: as §1

SpRvs167 = molecular target: SpRvs167
In short: as §1

SpSla1-D1-D2 = molecular target: SpSla1-D1-D2
In short: as §1

SpSla1-D3 = molecular target: SpSla1-D3
In short: as §1

HAPPLPPTAPPPPSL was tested, and the “SPOT peptide array binding signal intensity” value (AgAbp1) was ≤ 0, the “SPOT peptide array binding signal intensity” value (AgBbc1) was ≤ 0 and the “SPOT peptide array binding signal intensity” value (AgBem1-D1) was ≤ 0. For the same binder, the “SPOT peptide array binding signal intensity” value (AgBzz1-D1) was ≤ 0, the “SPOT peptide array binding signal intensity” value (AgBzz1-D2) was ≤ 0 and the “SPOT peptide array binding signal intensity” value (AgCyk3) was ≤ 0. For the same binder, the “SPOT peptide array binding signal intensity” value (AgFus1) was ≤ 0, the “SPOT peptide array binding signal intensity” value (AgHof1) was 26.5 and the “SPOT peptide array binding signal intensity” value (AgHse1) was ≤ 0. The “SPOT peptide array binding signal intensity” value (AgLsb1) was ≤ 0, the “SPOT peptide array binding signal intensity” value (AgLsb4) was ≤ 0 and the “SPOT peptide array binding signal intensity” value (AgMyo5) was 2230. The “SPOT peptide array binding signal intensity” value (AgNbp2) was ≤ 0, the “SPOT peptide array binding signal intensity” value (AgRvs167) was ≤ 0 and the “SPOT peptide array binding signal intensity” value (AgSho1) was ≤ 0. The “SPOT peptide array binding signal intensity” value (AgSla1-D1-D2) was ≤ 0, the “SPOT peptide array binding signal intensity” value (AgSla1-D3) was ≤ 0 and the “SPOT peptide array binding signal intensity” value (CaAbp1-D1) was ≤ 0. For the same binder, the “SPOT peptide array binding signal intensity” value (CaAbp1-D2) was 2, the “SPOT peptide array binding signal intensity” value (CaBbc1) was ≤ 0 and the “SPOT peptide array binding signal intensity” value (CaBem1-D1) was ≤ 0. For the same binder, the “SPOT peptide array binding signal intensity” value (CaBzz1-D1) was 2, the “SPOT peptide array binding signal intensity” value (CaBzz1-D2) was 6 and the “SPOT peptide array binding signal intensity” value (CaCyk3) was ≤ 0. The “SPOT peptide array binding signal intensity” value (CaFus1) was ≤ 0, the “SPOT peptide array binding signal intensity” value (CaHof1) was ≤ 0 and the “SPOT peptide array binding signal intensity” value (CaHse1) was 1.5. For the same binder, the “SPOT peptide array binding signal intensity” value (CaLsb1) was ≤ 0, the “SPOT peptide array binding signal intensity” value (CaLsb4) was ≤ 0 and the “SPOT peptide array binding signal intensity” value (CaMyo5) was 792. For the same binder, the “SPOT peptide array binding signal intensity” value (CaNbp2) was ≤ 0, the “SPOT peptide array binding signal intensity” value (CaRvs167) was ≤ 0 and the “SPOT peptide array binding signal intensity” value (CaRvs167-3) was ≤ 0. For the same binder, the “SPOT peptide array binding signal intensity” value (CaSho1) was ≤ 0, the “SPOT peptide array binding signal intensity” value (CaSla1-D1-D2) was ≤ 0 and the “SPOT peptide array binding signal intensity” value (CaSla1-D3) was ≤ 0. The “SPOT peptide array binding signal intensity” value (ScAbp1) was ≤ 0, the “SPOT peptide array binding signal intensity” value (ScBbc1) was ≤ 0 and the “SPOT peptide array binding signal intensity” value (ScBem1-D1) was ≤ 0. For the same binder, the “SPOT peptide array binding signal intensity” value (ScBzz1-D1) was ≤ 0, the “SPOT peptide array binding signal intensity” value (ScBzz1-D2) was ≤ 0 and the “SPOT peptide array binding signal intensity” value (ScCyk3) was ≤ 0. The “SPOT peptide array binding signal intensity” value (ScFus1) was ≤ 0, the “SPOT peptide array binding signal intensity” value (ScHof1) was 40.5 and the “SPOT peptide array binding signal intensity” value (ScHse1) was ≤ 0. The “SPOT peptide array binding signal intensity” value (ScLsb1) was ≤ 0, the “SPOT peptide array binding signal intensity” value (ScLsb2) was ≤ 0 and the “SPOT peptide array binding signal intensity” value (ScLsb3) was ≤ 0. For the same binder, the “SPOT peptide array binding signal intensity” value (ScLsb4) was ≤ 0, the “SPOT peptide array binding signal intensity” value (ScMyo3) was 1750 and the “SPOT peptide array binding signal intensity” value (ScMyo5) was 2000. For the same binder, the “SPOT peptide array binding signal intensity” value (ScNbp2) was ≤ 0, the “SPOT peptide array binding signal intensity” value (ScPex13) was ≤ 0 and the “SPOT peptide array binding signal intensity” value (ScRvs167) was ≤ 0. The “SPOT peptide array binding signal intensity” value (ScSho1) was ≤ 0, the “SPOT peptide array binding signal intensity” value (ScSla1-D1-D2) was ≤ 0 and the “SPOT peptide array binding signal intensity” value (ScSla1-D3) was 1.75. The “SPOT peptide array binding signal intensity” value (SpAbp1-D1) was ≤ 0, the “SPOT peptide array binding signal intensity” value (SpBbc1) was 1.5 and the “SPOT peptide array binding signal intensity” value (SpBzz1-D1) was 148. For the same binder, the “SPOT peptide array binding signal intensity” value (SpBzz1-D2) was ≤ 0, the “SPOT peptide array binding signal intensity” value (SpCyk3) was ≤ 0 and the “SPOT peptide array binding signal intensity” value (SpHof1) was ≤ 0. For the same binder, the “SPOT peptide array binding signal intensity” value (SpHof1-2) was ≤ 0, the “SPOT peptide array binding signal intensity” value (SpHof1-3) was ≤ 0 and the “SPOT peptide array binding signal intensity” value (SpHse1) was ≤ 0. The “SPOT peptide array binding signal intensity” value (SpLsb1) was ≤ 0, the “SPOT peptide array binding signal intensity” value (SpLsb4) was ≤ 0 and the “SPOT peptide array binding signal intensity” value (SpMyo1) was 1320. For the same binder, the “SPOT peptide array binding signal intensity” value (SpNbp2) was ≤ 0, the “SPOT peptide array binding signal intensity” value (SpPex13) was ≤ 0 and the “SPOT peptide array binding signal intensity” value (SpRvs167) was 2.67. For the same binder, the “SPOT peptide array binding signal intensity” value (SpSla1-D1-D2) was 7 and the “SPOT peptide array binding signal intensity” value (SpSla1-D3) was ≤ 0.
